HT1080-NT tox: kills 2HG-producing HT-1080-NT fibrosarcoma cells | HT-1080-NT fibrosarcoma viability, CellTiter-Glo ATP luminescence, 48 h | Potency, µM (series often up to 46.1 µM), actives largely listed as cytotoxic | actives 1.6% (n = 360,000);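 also: NT is the 2HG producing partner of a matched IDH1 knockdown line; nearly all actives have a fitted effect of over 55% in size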
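A 48-hour cytotoxicity screen used HT-1080-NT cells plated 2 hours before compound delivery. ATP-based CellTiter-Glo luminescence measured viability, normalized to DMSO and no-cell controls.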
MCF10A rerep: inducers of DNA re-replication in MCF 10A breast cells; MCF 10A DNA re-replication, Hoechst nuclear intensity, 48 h; Potency, µM (highest dose often 46.1 µM), usual class: activators; actives 2.9% (n = 350,000); also: nearly all actives have a fitted effect of over 50% in size
HT1080 IDH1KD tx: HT-1080 IDH1 knockdown cell toxicity (counter line); HT-1080 IDH1 knockdown viability, ATP luminescence, 48 h; Potency, µM (titrated, usually from 46.1 µM), hits mostly cytotoxic; actives 2% (n = 360,000)
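Viability of IDH1-knockdown HT-1080 fibrosarcoma cells was assessed by CellTiter-Glo after 48 h at 37 °C with titrated compound; concentration-effect curves were classified by fit quality and response size.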
SW480 rereplic: inducers of DNA re-replication in SW480 colon cancer cells. SW480 DNA re-replication, Hoechst DNA content imaging, 48 h. Potency, µM (series often up to 46.1 µM), usual class: activators. actives 1.8% (n = 340,000). AID 624297; also: nearly all actives have a fitted effect of over 55% in size
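Hoechst fluorescence of nuclei (405 nm excitation, 500-530 nm emission) measured by plate-scanning imager after 48 hr compound exposure at 37 C; re-replication scored as increased number of nuclei with elevated intensity.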
KB-3-1 tox: kills parental KB-3-1 adenocarcinoma cells; AID 1347075; actives 1.4% (n = 400,000); Potency, µM (top dose mostly 46.1 µM), actives largely listed as cytotoxic; KB-3-1 viability, CellTiter-Glo ATP luminescence, 72 h; also: nearly all actives have a fitted effect of over 60% in size
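Here the drug-naive KB-3-1 line serves as comparator for MDR sub-line selectivity; cells received compound titrations, 72 h at 37 °C, then CellTiter-Glo readout.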
KB-V1 cytotox: kills drug-selected multidrug resistant KB-V1 cells; actives 3.4% (n = 400,000); KB-V1 MDR cells viability, CellTiter-Glo, 72 h; Potency, µM (titrated, usually from 46.1 µM), most hits filed as cytotoxic; also: nearly all actives have a fitted effect of over 60% in size
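Cells of the MDR subline KB-V1 are plated, dosed with compound at multiple concentrations, and incubated 72 h at 37 degrees C; CellTiter-Glo is then added and luminescence read after 10 min.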
Numbers stand for hits; - = inactive; ? = inconclusive; . = not tested or not shown; [ ] = remark or other dose. This is a sample that favours compounds with a hit; in the whole collection about 8% have one here. Calls follow the shape of the dose curve; as a rule, active = well fitted curve in the direction sought with a large enough effect; inconclusive = small, poorly fitted or top-dose-only effect, or another doubt; inactive = no such curve, though single readings can be large; an effect the other way counts as inactive or inconclusive.

SMILES | HT1080-NT tox | MCF10A rerep | HT1080 IDH1KD tx | SW480 rereplic | KB-3-1 tox | KB-V1 cytotox
COc1cccc(OCc2nc3ncc(Br)cc3[nH]2)c1 | 2.2µM | - | ? | - | 5.8µM | 1µM
CCOC(=O)c1[nH]c(C)c(C(=O)OCC(=O)N2CCc3ccccc32)c1C | - | 23.1µM | - | - | - | -
O=C(Nc1ccc(S(=O)(=O)N2CCCC2)cc1)c1cc(=O)c2ccccc2o1 | - | - | - | - | - | -
CCOC(=O)C(C)n1nc(C)c2sc3ccccc3c2c1=O (stereo unspecified) | - | - | - | - | - | 20.6µM
O=C(COc1ccccc1Cl)Nc1ccc(N2CCCC2)cc1 | - | ? | - | 16.4µM | - | -
COc1cc(C)c(-c2cc(C(=O)O)c(C)o2)cc1C(C)C | - | - | - | ? | - | ?
COc1ccc(C2c3ccc(O)cc3Oc3ncn(Cc4ccco4)c(=N)c32)cc1 (stereo unspecified) | - | ? | - | - | ? | -
COc1cc(OC)c2c(-c3cccc(/C=C/c4ccc(F)cc4)c3)cc(=O)oc2c1 | - | - | - | -[9.22 µM] | - | -
O=C(Nc1ccc2c(c1)OCCO2)C(c1ccnc2ccccc12)N1CCC(Cc2ccccc2)CC1 (stereo unspecified) | - | . | - | . | - | -
O=C(N/N=C/c1cc(O)ccc1Br)c1cccnc1 | ? | - | ? | - | 20.6µM | -
CC(=O)Nc1ccc(NC(=O)Cn2cnc(S(=O)(=O)N3CCOCC3)c2)cc1 | - | - | - | ? | - | -
Cc1ccc(S(=O)(=O)c2c(C)nn(C(C)(C)C)c2OC(=O)c2ccc(Br)o2)cc1 | ? | ? | ? | - | ? | ?
CCNc1nc(NCc2ccccc2)nc(SCC(=O)Nc2ccccc2)n1 | - | - | - | - | ? | 2.3µM
CC1Cc2ccccc2N1C(=O)COC(=O)/C=C/c1cccc(F)c1 (stereo unspecified) | - | - | - | - | - | ?
Cc1ccc(NC2=Nc3ccccc3N3C2=Nc2c(c(C)nn2-c2ccccc2)C3c2ccc(O)c(O)c2)cc1 (stereo unspecified) | 23.1µM | ? | ? | 9.2µM | ? | ?
COc1cc(-c2[nH]ncc2CN2CCc3sccc3C2)cc(OC)c1OC | - | - | - | - | ? | -
c1ccc(C2=NN(c3ccccc3)CC2)cc1 | - | 20.6µM | - | 16.4µM | - | -
O=[N+]([O-])c1ccc2c(c1N1CCCCC1)=NC1(CCCCC1)[N+]=2[O-] | - | ? | - | ? | - | -
COC(=O)c1cc(S(=O)(=O)Nc2cccc(C)c2C)cn1C | - | - | - | - | - | -
N#Cc1nc(-c2ccc(Cl)cc2)oc1NCc1ccco1 | - | 14.6µM | - | - | - | -
Cc1cn2nc(N)c3ccccc3c2n1 | - | - | - | - | - | -
Cn1ccnc1Sc1cc(NCCCO)c([N+](=O)[O-])c2nonc12 | 4.1µM | 18µM | ? | - | - | -
COc1ccc2nc(Nc3nc(CSc4nnc(C)s4)cc(=O)[nH]3)nc(C)c2c1 | . | - | . | - | . | .
CCc1nc(SCC(=O)N2CCCc3ccccc32)c2oc3ccccc3c2n1 | - | 16µM | - | - | ? | 10µM
Cc1ccccc1CCNC(=O)C1CCC(=O)N(CCc2cccc(F)c2)C1 (stereo unspecified) | - | - | - | - | - | -
SMILES | HT1080-NT tox | MCF10A rerep | HT1080 IDH1KD tx | SW480 rereplic | KB-3-1 tox | KB-V1 cytotox
COc1cccc2sc(N(CCN(C)C)C(=O)/C=C/c3cccs3)nc12 | - | ? | ? | - | - | -
COc1ccc(NS(=O)(=O)c2csc(C(N)=O)c2)cc1OC | - | - | - | - | - | -
COc1cc(OC)c2c(-c3cccc(-c4ccc(O)cc4)c3)cc(=O)oc2c1 | ? | ? | ? | ? | 16µM | ?
O=C(Nc1ccc(Cl)cc1Cl)c1ccc(-c2ccccc2)cc1 | ? | - | - | - | - | -
COc1cc(CN2CCC(C(=O)NC(c3ccc(-c4ccccc4)cc3)c3cnccn3)CC2)cc(OC)c1 (stereo unspecified) | 23.1µM | . | 23.1µM | . | ? | ?
O=C(CCSc1ccc(Cl)cc1)NN=C1CCCCCC1 | - | - | - | - | - | -
O=CNc1cc(-c2ccoc2)cn2c(-c3ccc(F)cc3)cnc12 | - | . | ? | . | - | ?
Cc1nn(CCC(=O)NNC(=S)NCC(C)C)c(C)c1Br | 1.1µM | - | 1.3µM | 3.7µM | - | -
O=c1[nH]c(=O)n(-c2ccc(F)cc2)c2c1C(C(F)(F)F)(C(F)(F)F)N=C(c1ccc(F)cc1)N2 | 15µM | ? | 18µM | ? | - | ?
Brc1cc(Br)c2nc3c(cc2c1)CCC3 | - | - | - | - | - | -
CCC(C)NC(=O)CSC1=Nc2ccccc2C2=NC(c3ccccc3)C(=O)N12 (stereo unspecified) | - | - | - | - | - | 16µM
Cc1ccc(NC(=S)NC2CCSc3ccccc32)cc1C (stereo unspecified) | - | 18µM | - | 18µM | ? | -
Cc1ccc(NC(=O)/C=C/c2cccc(C(F)(F)F)c2)cc1 | - | - | - | - | - | ?
COc1cccc(/C=N/Nc2c(Cl)cncc2Cl)c1O | ? | ? | ? | - | - | -
O=C(NCc1ccccc1)c1cccc2c1C(=O)c1ccc(/C=C/c3ccccc3)cc1S2(=O)=O | ? | 18.4µM | - | 23.1µM | - | -
Cn1nc(C(=O)NC2CCCCC2)c2ccccc2c1=O | - | - | - | - | - | 16µM
COc1ccc(-c2nc(N3CCCC3)[nH]c(=O)c2C#N)cc1 | - | ? | - | - | ? | -
Cc1cc(C)nc(N2CCCC(C(=O)Nc3ccc4c(c3)OCCO4)C2)n1 (stereo unspecified) | ? | - | ? | - | - | 7.3µM
Cc1cc(NC(=O)c2ccc(S(=O)(=O)N(C)CC3CCCO3)cc2)no1 (stereo unspecified) | - | - | - | - | - | -
COc1ccc(CC(=O)N(c2ccccc2)c2nc(C)cs2)cc1 | - | - | - | - | - | 16.4µM
Cc1[nH]c2ccccc2c1C(=O)NS(=O)(=O)Nc1ccccc1 | - | ? | - | ? | - | -
O=C(NCCNc1ccc([N+](=O)[O-])cc1)c1cccc(Br)c1 | - | - | - | - | - | -
CN(C)CCOC1(Cc2ccc(F)cc2)CCC(C(C)(C)C)CC1 (stereo unspecified) | - | - | - | - | - | 16µM
CCCN1C(=O)C2(C(C(=O)c3ccc(C)o3)=C(O)C(=O)N2CCCN2CCOCC2)c2ccccc21 (stereo unspecified) | - | ? | - | - | - | -
COc1ccc(NC(=O)c2noc(C(C)C)c2[N+](=O)[O-])cc1 | 23µM | ? | ? | ? | - | -
Cc1ccc(S(=O)(=O)N(C)c2cc(S(=O)(=O)N3CCC(C)CC3)c(C)cc2C)cc1 | - | ? | - | - | - | -

Screens (PubChem)
